Measured values reported in the supplement of paper PMC6555819.

Legend:
Assay in all cases: PBM binding z-score (relative to random genomic background probes); higher = stronger binding; sequences stand for … in GC…GCGATTGACAGCGTAGAATGAAGG
[1] = tested on: RARb homodimer (NR concentration 270 nM)
Procedure, shortened: (§1)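 Regression normalization was applied to scanned fluorescence from custom Agilent 4×180K protein-binding microarrays. Before scanning, arrays were incubated 1 h with ligand-free nuclear receptor dimers, and binding was detected with antibodies against each partner (one per run). Binding z-scores use the random background probes as reference.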

[2] = tested on: RARg:RXRa (NR concentration 270 nM, RXRa partner concentration 90 nM)
Procedure, shortened: as §1

[3] = tested on: RARg homodimer (NR concentration 270 nM)
Procedure, shortened: as §1

[4] = tested on: RXRa DBDmut IVT, anti-RXR (DBD mutation: RXRa K156A/R161A, NR concentration 90 nM)
Procedure, shortened: as §1

[5] = tested on: RXRa homodimer (NR concentration 180 nM)
Procedure, shortened: as §1

[6] = tested on: THRa:RXRa (NR concentration 90 nM, RXRa partner concentration 90 nM)
Procedure, shortened: as §1

[7] = tested on: THRa homodimer (NR concentration 90 nM)
Procedure, shortened: as §1

[8] = tested on: VDR homodimer (NR concentration 270 nM)
Procedure, shortened: as §1

Row | Sequence | PBM binding z-score [1] | PBM binding z-score [2] | PBM binding z-score [3] | PBM binding z-score [4] | PBM binding z-score [5] | PBM binding z-score [6] | PBM binding z-score [7] | PBM binding z-score [8]
1 | CAAACTAGGGCAAGGTCAAAGTCGGTTTGTGCCA | 4.09 | 4.67 | 4.49 | 2.41 | 4.63 | 3.75 | 2.34 | 3.52
2 | TCATATAGGTATACAGGTGAAAGTCCGTAAGTTA | 0.863 | 0.487 | 0.35 | 1.58 | 1.14 | 0.729 | 0.585 | 0.541
3 | CCTATTAGTTGGCCATAAGGGCAACCGAAGCTCG | 1.46 | 0.564 | 0.624 | 0.223 | 0.155 | 1.3 | 0.895 | 0.172
4 | TTACCAAGGTGAGGTGAGGTCGTTGATCCAACTC | 2.09 | 1.42 | 1.41 | 0.267 | 1.86 | 4.41 | 2.84 | 2.28
5 | ATCTCTAGGTAAGACTCAGTACAGTGAAGAACGC | 0.3 | 0.259 | 0.586 | 0.238 | 0.176 | 0.369 | 0.766 | 0.66
6 | TCGTGTAGGTTAGGGGCATTCAGAATGGCGTCGA | 1.37 | 0.648 | 0.819 | 1.09 | 0.961 | 1.3 | 0.787 | 0.922
7 | CAGCCTAGGCCAGGGCCAGTATAGGAGGAACGTT | -0.366 | -0.536 | 0.11 | -1.57 | -0.601 | -0.884 | -0.601 | -0.322
8 | TCTGCTAGGTCAGTTCGTCAGCTAACGAGCTGCC | 1.84 | 2.16 | 3 | 0.634 | 0.516 | 1.2 | -0.388 | 0.389
9 | CCTAGTTGGTCAAGGACACACACGCTATAGGTAC | 1.47 | 1.19 | 1.81 | 0.547 | 0.578 | 2.95 | 2.82 | 1.33
10 | CCTTACGGGTCAAGGATATAGCACGGGTGGTACG | 3.04 | 4.53 | 4.5 | 0.465 | 4.68 | 2.38 | 0.293 | 0.886
11 | TCGAGTAGGTTACCAATTGGGCATTCAGCTTTCT | -0.00589 | 0.186 | -0.124 | 0.484 | 0.205 | -0.0916 | -0.446 | -0.653
12 | TCGAGTAGGTTACCAATGGGGCATTTAGCTTTCT | 0.597 | 1.09 | 0.384 | 0.219 | 0.324 | -0.0531 | -0.844 | -0.414
13 | TCACCAAGGTGAGCTGAGGTCGTTGATCCAACTC | 1.5 | 1 | 0.829 | 0.546 | 1.28 | 4.7 | 1.49 | 1.64
14 | CCTATTAGTTGACCATAAGGGGAACCGAAGCTCG | 0.9 | 0.438 | 0.565 | 0.467 | 0.236 | 0.633 | 0.694 | 0.895
15 | GGTATTAGTTGAAAGGGCAACCGAATGATTCTCG | 2.53 | 1.76 | 1.81 | 0.965 | 1.5 | 1.08 | 0.579 | 1.23
16 | CCTAGTTGGTCAAGTTCACACACGCTATAGGTAC | 3.1 | 2.45 | 2.72 | 3.31 | 2 | 2.12 | 1.46 | 5.29
17 | CGTCAAAGTTCGACTAAGGTAACGTAAAGCACGC | 1.77 | 2.14 | 1.99 | 2.97 | 1.5 | 4.99 | 1.58 | 1.03
18 | TCTCGGAGGACACGAAGTTCAGAGCTTTCCAGAG | 2.07 | 1.17 | 2.04 | 1.08 | 0.47 | 1.72 | 0.372 | 2.38
19 | TAGCCTAGGTCATTCAGGGGCCAGTAAAGAAAGC | 3.38 | 6.24 | 4.69 | 1.5 | 3.27 | 3.63 | 0.491 | 1.24
20 | ATCTCTAGGTAAGACTCAGTTCAGTCAAGAACGC | 0.982 | 0.387 | 0.453 | 0.696 | 0.195 | 1.18 | 0.902 | 1.48
21 | TCTTCTAGATCAACAGGAGGTTAAGAAAGATCGA | 0.617 | 0.984 | 0.501 | 0.855 | 1.01 | 0.77 | -0.076 | -0.175
22 | CCTACTGGGCCATCAGGTCATTGTTATCAACGTT | 2.4 | 1.8 | 1.75 | 0.592 | 0.877 | 3.26 | 3.28 | 1.99
23 | ACTCGGAGGACAAAGGTCAGATCTACGCCAGTGA | 4.47 | 5.88 | 5.52 | 1.38 | 4.78 | 3.36 | 0.695 | 1.27
24 | GCTGCTAGGGCAGGTTGGTCAGCTAACGGGTACG | 0.705 | -0.148 | 0.544 | -0.241 | -0.467 | -0.443 | -0.665 | -0.232
25 | AACACAGGGTCATCGTAGGCCAGAGTACGCACAG | 3.59 | 5.74 | 5.13 | 3.79 | 6.58 | 4.5 | 1.69 | 3.84
26 | TAGCCTAGTTCATTGGGCCAGTATAGTACGCATC | 0.671 | 0.573 | 1.01 | 2.8 | 0.243 | 0.192 | -0.374 | 2.72
27 | CGCACGAGGGCATGAGTTGATAGCAAATGCCGAT | 1.2 | 1.1 | 1.72 | 2.41 | 0.956 | 1.3 | 0.0381 | 1.63
28 | TCGAGTAGGTTAGTCGGGGCAGTCAGCCAACATA | 0.699 | -0.199 | 0.0307 | 0.125 | -0.226 | 0.854 | -0.302 | -0.321
